Test results published in PubChem BioAssay AID743320 (Broad Institute, 2014).
Results with a measured potency or affinity are listed apart. Active and inactive are the calls of the source.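 Rule for the calls: active = signal drop whose fitted half-maximal potency is at most twice the top valid dose tested; inconclusive = flat curve inhibiting 30 to 70 percent, or a poor fit; inactive = the rest.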

The compounds below were run against Endoplasmic reticulum aminopeptidase 2 (Homo sapiens) (UniProt Q6P179) (assay: inhibition of ERAP2 arginine-AMC cleavage – biochemical, fluorescence plate reader, cherry-picked, set 2, selectivity assay for selective ERAP1 modulator project, dose response (AID 743320)). Conditions: recombinant ERAP2, Arg-AMC fluorescence, 1 h; series mostly up to 11 µM; activity change, negative = inhibition: at the top concentration.
Sequence of Endoplasmic reticulum aminopeptidase 2 (Homo sapiens) (Q6P179 whole entry, looked up): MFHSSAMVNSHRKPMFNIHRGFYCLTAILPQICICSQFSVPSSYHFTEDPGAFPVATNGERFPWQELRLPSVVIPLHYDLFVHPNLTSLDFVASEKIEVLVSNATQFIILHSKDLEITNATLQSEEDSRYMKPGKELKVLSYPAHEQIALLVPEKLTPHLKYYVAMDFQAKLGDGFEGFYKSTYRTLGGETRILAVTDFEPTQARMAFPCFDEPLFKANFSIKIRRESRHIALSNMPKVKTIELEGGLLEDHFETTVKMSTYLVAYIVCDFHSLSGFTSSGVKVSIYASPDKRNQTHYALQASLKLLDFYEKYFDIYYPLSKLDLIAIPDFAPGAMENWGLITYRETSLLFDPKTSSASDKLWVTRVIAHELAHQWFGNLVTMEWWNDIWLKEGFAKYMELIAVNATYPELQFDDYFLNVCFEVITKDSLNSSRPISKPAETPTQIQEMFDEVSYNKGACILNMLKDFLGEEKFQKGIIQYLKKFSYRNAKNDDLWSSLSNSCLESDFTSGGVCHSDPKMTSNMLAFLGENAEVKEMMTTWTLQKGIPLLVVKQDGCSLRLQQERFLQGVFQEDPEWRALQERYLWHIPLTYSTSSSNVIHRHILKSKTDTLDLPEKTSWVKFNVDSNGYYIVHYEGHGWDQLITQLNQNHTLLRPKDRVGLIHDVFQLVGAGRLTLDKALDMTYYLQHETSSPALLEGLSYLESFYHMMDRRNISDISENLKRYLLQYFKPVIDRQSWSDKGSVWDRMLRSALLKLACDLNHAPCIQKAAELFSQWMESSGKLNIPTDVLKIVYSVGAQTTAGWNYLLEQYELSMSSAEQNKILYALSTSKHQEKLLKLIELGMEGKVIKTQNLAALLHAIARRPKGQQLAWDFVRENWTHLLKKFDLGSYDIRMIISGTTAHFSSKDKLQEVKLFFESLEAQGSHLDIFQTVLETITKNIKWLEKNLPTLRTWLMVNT

Activity change, negative = inhibition, inactive:
COc1ccc(CN(C)C[C@@H]2OCCCC[C@H](C)Oc3ccc(NS(=O)(=O)c4cccs4)cc3C(=O)N([C@H](C)CO)C[C@@H]2C)cc1 10.2%
Cc1noc(C)c1S(=O)(=O)N(C)C[C@@H]1OCCCC[C@@H](C)Oc2ccc(NS(=O)(=O)c3cccs3)cc2C(=O)N([C@@H](C)CO)C[C@@H]1C 21.7% [at 10 µM]
O=C(CSc1cn[nH]n1)Nc1cccc(C(=O)O)c1 13.8%
C[C@@H]1CCCCO[C@@H](CN(C)C)[C@@H](C)CN([C@@H](C)CO)C(=O)c2cc(NS(=O)(=O)c3ccc(Cl)cc3)ccc2O1 2.17%
C[C@@H]1CCCCO[C@@H](CN(C)S(C)(=O)=O)[C@@H](C)CN([C@@H](C)CO)C(=O)c2cc(NS(=O)(=O)c3ccc(Cl)cc3)ccc2O1 9.01%
Cc1ccccc1-c1ccc2c(c1)O[C@@H](CN(C)Cc1ccc(C(=O)O)cc1)[C@@H](C)CN([C@H](C)CO)S2(=O)=O 8.67%
CCCN(C)C[C@@H]1OCCCC[C@@H](C)Oc2ccc(NS(=O)(=O)c3ccccc3)cc2C(=O)N([C@H](C)CO)C[C@@H]1C 16%
C[C@@H]1CCCCO[C@H](CN(C)Cc2ccccc2)[C@H](C)CN([C@H](C)CO)C(=O)c2cc(NS(=O)(=O)c3ccccc3)ccc2O1 22.4%
C[C@@H]1CCCCO[C@@H](CN(C)C)[C@@H](C)CN([C@@H](C)CO)C(=O)c2cc(NS(=O)(=O)c3ccc(F)cc3)ccc2O1 5.3%
Cc1cc(=O)oc2c(CN3CCN(C)CC3)c(O)c(Cl)cc12 12%
COc1ccc(NC(=O)Nc2ccc3c(c2)C(=O)N([C@H](C)CO)C[C@@H](C)[C@@H](CN(C)Cc2ccc(C(=O)O)cc2)OCCCC[C@@H](C)O3)cc1 2.96%
COc1ccc(S(=O)(=O)Nc2ccc3c(c2)C(=O)N([C@@H](C)CO)C[C@H](C)[C@H](CN(C)C)OCCCC[C@@H](C)O3)cc1 5.02%
CCCCc1cc(=O)oc2cc(O)ccc12 498%
C[C@@H]1CCCCO[C@@H](CN(C)CC2CC2)[C@@H](C)CN([C@H](C)CO)C(=O)c2cc(NS(=O)(=O)c3cccs3)ccc2O1 14.7%
CCC(=O)N(C)C[C@H]1Oc2ncc(C#Cc3ccncc3)cc2C(=O)N([C@H](C)CO)C[C@H]1C -5.99%
Cc1noc(C)c1S(=O)(=O)Nc1ccc2c(c1)C(=O)N([C@H](C)CO)C[C@H](C)[C@H](CN(C)Cc1ccc3c(c1)OCO3)OCCCC[C@@H](C)O2 11.2% [at 10 µM]
CCCN(C)C[C@@H]1OCCCC[C@@H](C)Oc2ccc(NS(=O)(=O)c3cccs3)cc2C(=O)N([C@H](C)CO)C[C@@H]1C 11%
C[C@H](CO)N1C[C@H](C)[C@H](CN(C)Cc2ccc(C(=O)O)cc2)Oc2c(NC(=O)Nc3ccccc3)cccc2C1=O 22.8%
COC(=O)[C@H]1[C@H](CO)[C@H]2Cn3c(ccc(-c4ccncc4)c3=O)[C@H]2N1Cc1ccccc1F 15.2%
C[C@H]1CN([C@@H](C)CO)C(=O)c2cccc(NC(=O)Nc3ccc(C(F)(F)F)cc3)c2O[C@@H]1CN(C)CC1CC1 -16.1%
Cc1c(O)ccc2c(CN3CCN(Cc4ccccc4)CC3)cc(=O)oc12 408%
Cc1ccccc1-c1ccc2c(c1)O[C@@H](CN(C)Cc1ccc(C(=O)O)cc1)[C@@H](C)CN([C@@H](C)CO)S2(=O)=O 0.523%
CCCN(C)C[C@@H]1OCCCC[C@@H](C)Oc2ccc(NS(=O)(=O)c3c(C)noc3C)cc2C(=O)N([C@H](C)CO)C[C@@H]1C -3.16% [at 10 µM]
CO[C@@H]1CN(C)C(=O)c2ccc(NC(=O)Nc3cccc(Cl)c3)cc2OC[C@@H](C)NC[C@H]1C 3.9%
CCCN(C)C[C@@H]1OCCCC[C@@H](C)Oc2ccc(NS(=O)(=O)c3ccc(C)cc3)cc2C(=O)N([C@@H](C)CO)C[C@@H]1C 6.28% [at 5 µM]
Cc1noc(C)c1NC(=O)N(C)C[C@@H]1Oc2c(NC(=O)Nc3ccccc3)cccc2C(=O)N([C@H](C)CO)C[C@@H]1C 10.6%
C[C@@H]1CCCCO[C@@H](CN(C)Cc2ccc(C(=O)O)cc2)[C@H](C)CN([C@@H](C)CO)C(=O)c2cc(NS(=O)(=O)c3ccc(Cl)cc3)ccc2O1 24.2%
C[C@@H]1CN([C@H](C)CO)C(=O)c2cccc(NC(=O)Nc3ccccc3)c2O[C@@H]1CN(C)Cc1ccc(C(=O)O)cc1 23.3%
O=C(C[C@H]1CC[C@@H]2[C@H](COC[C@@H](O)CN2C(=O)Nc2cccc(Cl)c2)O1)N1CCCCC1 32.4%
